Laboratory results as given in PubChem BioAssay (NCI).
Compounds without any hit were thinned out: in the full panel of roughly 83,000, 20% have a hit.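 Compound tested at a single concentration for 48 hours in 96-well plates; a percent growth value below 10 was scored as active.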 Values without a mark were called inactive. Activity calls are given as the source filed them.

Tests used:
Assay in all cases: NCI-60 one-dose screen, 48 h (100 = growth as untreated, 0 = no growth, -100 = all killed)
Settings in all cases: 10 µM unless noted
SK-MEL-2 melanoma = tested on: SK-MEL-2 melanoma
EKVX NSCLC = tested on: EKVX NSCLC
SN12C renal = tested on: SN12C renal
UO-31 renal = tested on: UO-31 renal
TK-10 renal = tested on: TK-10 renal
ACHN renal = tested on: ACHN renal
CAKI-1 renal = tested on: CAKI-1 renal
A498 renal = tested on: A498 renal
CCRF-CEM leukemia = tested on: CCRF-CEM leukemia
MOLT-4 leukemia = tested on: MOLT-4 leukemia

| Compound | growth (SK-MEL-2 melanoma) | growth (EKVX NSCLC) | growth (SN12C renal) | growth (UO-31 renal) | growth (TK-10 renal) | growth (ACHN renal) | growth (CAKI-1 renal) | growth (A498 renal) | growth (CCRF-CEM leukemia) | growth (MOLT-4 leukemia) |
| --- | --- | --- | --- | --- | --- | --- | --- | --- | --- | --- |
| CCCCCCCCn1ccc2cc(NC(=O)Cn3cc(CN4CCCCC4)nn3)ccc21 | 35.6% | 85% | 34.5% | -96.6% (active) | 75.7% | 57.5% | -45% (active) | 97% | 15.7% | 8.5% (active) |
| CC(C)OC(=O)c1ccc2[nH]c(O)c(C(=Nc3ccc(N(C)C(=O)CN4CCN(C)CC4)cc3)c3ccccc3)c2c1 | -73.6% (active) | -3.97% (active) | 8.95% (active) | -96.3% (active) | -90.5% (active) | 2.21% (active) | -93.4% (active) | -48.3% (active) | 6.41% (active) | -17.9% (active) |
| N#Cc1nn(-c2cc(=O)[nH]c3ccc(Cl)cc23)c(N)c1C#N | 116% | 94% | 104% | 75.8% | 105% | 92.7% | 101% | 116% | -15.8% (active) | -3.91% (active) |
| CC(C)c1ccc(NC(=O)Nc2ccc(NC(=O)CCCC(=O)NOCc3ccccc3)cc2)cc1 | 87.7% | 105% | 92.8% | 85% | 103% | 87.4% | 87.9% | 96.4% | 75.1% | 71.1% |
| O=S(=O)(NCCCNc1nccc(-c2c(-c3ccc(F)c(O)c3)nc3occn23)n1)c1ccccc1 | 31.9% | 101% | 79.1% | 75% | 122% | 70.1% | 96.5% | 101% | 79.1% | 78.2% |
| CC(C)(C)n1cc(-c2ccnc(NCCNS(=O)(=O)c3cccc4ccccc34)c2)c(-c2cccc(F)c2)n1 | -35.3% (active) | 8.04% (active) | -88.4% (active) | -38.2% (active) | -80% (active) | -58.5% (active) | -54.7% (active) | -73.1% (active) | 11% | -15.5% (active) |
| CCCCCCCCCCCCCCCCCCOc1ccccc1CC(=O)NCC[N+]1(C)CCCC1 | 62.4% | 92% | 29.8% | 85.1% | 25.9% | 95.8% | 74% | 71.5% | 18.8% | 14% |
| N#Cc1cccc(F)c1 | 103% | 113% | 99.2% | 84.9% | 106% | 95.6% | 94.6% | 129% | 104% | 107% |
| CCCC(O)Cn1ncc(C(=O)OCC)c1NC(=O)NCc1ccccc1F (stereo not given) | 74.3% | 95.7% | 96.8% | 74.2% | 99.1% | 107% | 80.1% | 90.7% | 76.3% | 71% |
| Cc1nc(-c2ccccc2)cc2c(O)c(C(=O)NN)[nH]c(=O)c12 | 93.3% | 111% | 90.9% | 97.4% | 161% | 109% | 114% | 100% | 95.1% | 102% |
| O=C(CSc1nc2ccc([N+](=O)[O-])cc2[nH]1)Nc1ccc(F)cc1 | 63.6% | 56.5% | 55.6% | 38.2% | 77.1% | 68.5% | 45.5% | 29.5% | 53.3% | 54.2% |
| COC1C[C@H](O[C@@H]2C[C@H](O[C@@H]3C[C@H](O[C@@H]4C(=O)c5c(cc6cc(O[C@H]7C[C@@H](O[C@H]8C[C@@H](O)[C@H](O)C(C)O8)[C@H](O)C(C)O7)c(C)c(O)c6c5O)C[C@H]4C(OC)C(=O)[C@@H](O)[C@@H](C)O)OC(C)[C@H]3O)OC(C)[C@@H]2O)OC(C)[C@@H]1O (stereo not given in full) | -61.7% (active) | 7.01% (active) | 2.57% (active) | 5.02% (active) | 1.34% (active) | 6.35% (active) | 28.6% | -44.5% (active) | 6.53% (active) | 5.23% (active) |
| O=C1/C(=C/c2ccc(F)cc2)COc2ccc(O)cc21 | 114% | 101% | 78.4% | 64.5% | 100% | 87.7% | 75.8% | 111% | 5.18% (active) | 51.7% |
| COC(=O)c1ccc2c(c1)C(=O)c1c-2n(CCCN)c(=O)c2cc([N+](=O)[O-])ccc12 | -49.8% (active) | -87.7% (active) | -100% (active) | -100% (active) | -83% (active) | -100% (active) | -94.2% (active) | -100% (active) | -83.9% (active) | -58.6% (active) |
| O=C(c1cc2ccccc2o1)c1nn(-c2ccccc2)/c(=N/N=Cc2cn(-c3ccccc3)nc2-c2cc3ccccc3oc2=O)s1 | 100% | 92.7% | 113% | 68.5% | 107% | 102% | 79.1% | 116% | 92.8% | 93.3% |
| CN(C)CCCC1(c2ccc(F)cc2)OCc2cc(-c3cncc4ccccc34)ccc21 (stereo not given) | 58.7% | 76.2% | 43.1% | 29.9% | 83.1% | 36.9% | 28.2% | 34.1% | 26.9% | 14.6% |
| CCOC(=O)Cn1c(O)c(N=Nc2ccc(S(N)(=O)=O)cc2)c2cc(Br)ccc21 | 88.8% | 83.3% | 88.2% | 87.5% | 86.4% | 84.8% | 86.4% | 91.4% | 53.4% | 77% |
| C=C(CNCCc1ccc(O)cc1)[C@@H]1CC[C@]2(CO)CC[C@]3(C)[C@H](CC[C@@H]4[C@@]5(C)CCC(NCCO)C(C)(C)[C@@H]5CC[C@]43C)[C@@H]12 (stereo not given in full) | -81% (active) | -52.1% (active) | -70.3% (active) | -96.1% (active) | -80.6% (active) | -60.8% (active) | -77.2% (active) | 69.3% | -19.7% (active) | -19.2% (active) |
| CC(C)NC1CCC(Nc2ccnc3cc(Cl)ccc23)CC1 (stereo not given) | 116% | 97.1% | 102% | 68.8% | 86.8% | 96.8% | 121% | 89.2% | -32.1% (active) | 69.2% |
| O=C(/C=C(/C=C/c1cccc2[nH]ccc12)OB(F)F)/C=C/c1cccc2[nH]ccc12 | -57.9% (active) | -30.9% (active) | -1.2% (active) | -77.6% (active) | -37.9% (active) | -70.3% (active) | -73.6% (active) | -35.2% (active) | -32.1% (active) | -11.9% (active) |
| O=C1C(Cl)=C(Nc2ccc(O)cc2)C(=O)N1Cc1ccc(Cl)cc1 | 66.2% | 79% | 64.9% | 52.2% | 63.2% | 71.4% | 74% | 75.4% | 4.97% (active) | 16.9% |
| O=C(CSc1nc2sc3c(c2c(=O)n1-c1ccccc1)CCCCC3)N/N=C/c1ccc(F)cc1 | 91.9% | 80% | 16.3% | 88.2% | 69.1% | 26.8% | -13.7% (active) | 89.7% | 46% | 67.1% |
| COc1ccc(OC)c(C(=O)/C=C/c2cc3c(c(OC)c2OC)OCO3)c1 | 83.6% | 73% | 74.7% | 63.6% | 122% | 68% | 52% | 69.9% | 40.1% | 52.8% |
| COc1ccc(N2CCC(=O)NC2=S)cc1 | 102% | 102% | 98.3% | 86.5% | 100% | 104% | 95.4% | 108% | 111% | 105% |
| O=Nc1c(-c2c(O)[nH]c3ncccc23)[nH]c2ccccc12 | 14.7% | 35.5% | 72.8% | 10.6% | 40.3% | 22.6% | 12.4% | -11.7% (active) | 64.8% | 40.8% |
| C=CCn1c(SCC(=O)Nc2ccc(C(=O)/C=C/c3ccc(Cl)cc3)cc2)nnc1-c1cc(-c2ccc(S(N)(=O)=O)cc2)nc2ccccc12 | 103% | 94.6% | 90.2% | 82.8% | 99.9% | 98.1% | 66.3% | 89% | 54.2% | 66.1% |
